Among the data in PubChem BioAssay (Tox21) are Potency values, retold here.

Active and inactive are the calls of the source. A call without a number means that no potency is given here. The call rests on the fitted dose curve; in most records, active means well fitted curve in the direction sought with a large enough effect in the repeat runs; inconclusive means weak or mixed curves; inactive means flat fitted curve, though single readings scatter.
Potency means the concentration at half of the fitted maximal effect; tags describe the fitted curve by direction and shape or compound fluorescence and quenching.

A short description of the assay: qHTS assay to test for compound auto fluorescence at 460 nm (blue) in HEK293 cells (AID 720678). The following applies: blue autofluorescence 405/460 nm; series mostly up to 46 µM. The source says: National Center for Advancing Translational Sciences [NCATS]
NIH Chemical Genomics Center [NCGC]
U.S. Environmental Protection Agency [EPA]
National Institutes of Environmental Health Sciences [NIEHS]
National Toxicology Program [NTP]
U.S. Food and Drug Administration [FDA]
Compound auto fluorescence often interferes with screening of the compound library against various biological targets and signaling pathways. Some of these compounds may have fluorophoric properties. Such properties may interfere with the assay outputs resulting in false positives and/or negatives. To decrease such complications and ensure the compound activities are relevant in terms of biological response, the Tox21 10K compound library was screened for auto fluorescence.
From the fluorophores used as reporter signals in our screening assays, the auto fluorescence equivalencies of compounds against three fluorophores have been evaluated: Triamterene, Fluorescein and Rose Bengal sodium for blue, green and red fluorescence, respectively. The fluorescence intensities were measured using Excitation/Emission wavelengths at 405/460nm, 485/535nm and 540/590nm for blue, green and red labels, respectively. This assay includes the blue fluorescence data.
Tox21 Assay Protocol Summary:
2,000 HEK293 cells in 5 uL of culture medium containing 10% dialyzed FBS per well were dispensed into black wall/clear bottom 1536-well plates using a Multidrop Combi Dispenser (Thermo Scientific). The assay plates were incubated for 4-5 hr at 37C to allow cell attachment to the well bottom, followed by the transfer of 23 nL compound or DMSO vehicle by a pintool work station (Kalypsys, San Diego, CA). After the assay plates were incubated overnight at 37C and 5% CO2, fluorescence intensities in the assay plates were measured by an Envision (PerkinElmer, Shelton, CT) plate reader using three labels for measuring blue, green and red fluorescence at […] 460, 535 and 590nm respectively.
(qHTS replaces the single test concentration by a dilution series.)
Take `CCc1cn([C@H]2C[C@H](O)[C@@H](CO)O2)c(=O)[nH]c1=O`: the Potency result was “inactive”.
As for `CCOC(=O)[C@H](CCc1ccccc1)N[C@@H](C)C(=O)N1[C@H](C(=O)O)C[C@H]2CCCC[C@@H]21`, the entry is “inactive”; as for `CC[C@H](C)C(=O)O[C@H]1CCC=C2C=C[C@H](C)[C@H](CC[C@@H]3C[C@@H](O)CC(=O)O3)[C@H]21`, “inactive”; as for `CN1CCN(CCCN2c3ccccc3Sc3ccc(C(F)(F)F)cc32)CC1`, “inactive”.
As for `NC(=O)[C@@H]1C[C@]2(NC(=O)NC2=O)c2cc(F)ccc2O1`, the entry is “inactive”; as for `OCl`, “inactive”; as for `CS(=O)(=O)c1ccc([C@@H](CC2CCCC2)C(=O)Nc2cnccn2)cc1Cl`, “inactive”.
As for `O=C1CCC(c2ccccc2)(C2CCN(Cc3ccccc3)CC2)C(=O)N1` (stereo not given), the entry is “inactive”.
In the case of `CN1[C@@H](CC(=O)c2ccccc2)CCC[C@H]1C[C@H](O)c1ccccc1`, the Potency result is “inactive”.
Regarding `CO[C@H](C(=O)[C@@H](O)[C@@H](C)O)C1Cc2cc3cc(O[C@H]4C[C@@H](O[C@H]5C[C@@H](O)[C@H](O)[C@@H](C)O5)[C@@H](O)[C@@H](C)O4)c(C)c(O)c3c(O)c2C(=O)[C@H]1O[C@H]1C[C@@H](O[C@H]2C[C@@H](O[C@H]3C[C@](C)(O)[C@H](O)[C@@H](C)O3)[C@H](O)[C@@H](C)O2)[C@H](O)[C@@H](C)O1` (stereo not given in full), the Potency entry is “inactive”.
As for `FC(F)(F)COCC(F)(F)F`, the entry is “inactive”; as for `CC[C@H]1OC(=O)C[C@@H](O)[C@H](C)[C@@H](O[C@@H]2O[C@H](C)[C@@H](O[C@H]3C[C@@](C)(O)[C@@H](O)[C@H](C)O3)[C@H](N(C)C)[C@H]2O)[C@@H](CC=O)C[C@@H](C)C(=O)/C=C/C(C)=C/[C@@H]1CO[C@@H]1O[C@H](C)[C@@H](O)[C@@H](OC)[C@H]1OC`, “inactive”; as for `C=C1[C@@H]2CC[C@@H](C2)C1(C)C`, “inactive”.
Regarding `CCCCC/C=C\C=C\C(=O)OCC`, the Potency entry was “inactive”.
As for `O=C1c2ccccc2-c2n[nH]c3cccc1c23`, the figure is 12.6 µM [fluorescent] (active).
As for `NC(=O)CC[C@@H]1NC(=O)[C@H](Cc2ccccc2)NC(=O)[C@H](Cc2ccc(O)cc2)NC(=O)[C@@H](N)CSSC[C@@H](C(=O)N2CCC[C@H]2C(=O)N[C@@H](CCCN=C(N)N)C(=O)NCC(N)=O)NC(=O)[C@H](CC(N)=O)NC1=O`, the entry is “inactive”.
Turning to `CC[C@@]1([C@@H]2O[C@@H]([C@H]3O[C@@](O)(CO)[C@H](C)C[C@@H]3C)C[C@@H]2C)CC[C@H]([C@]2(C)CC[C@]3(C[C@H](O)[C@@H](C)[C@@H]([C@@H](C)[C@@H](OC)[C@H](C)C(=O)O)O3)O2)O1` (stereo in doubt), the Potency result is “inactive”.
`CC(=O)O[C@H]1C[C@@H]2CC[C@@H]3[C@H](CC[C@@]4(C)[C@H]3C[C@H]([N+]3(C)CCCCC3)[C@@H]4OC(C)=O)[C@@]2(C)C[C@@H]1[N+]1(C)CCCCC1`: the Potency result was “inactive”.
Take `CCN(CC)CC#CCOC(=O)C(O)(c1ccccc1)C1CCCCC1` (stereo not given): the Potency result is “inactive”.
As for `NC(N)=NCc1cccc(I)c1`, the entry is “inactive”; as for `COc1c(O)cc2c(c1O)[C@@H]1O[C@H](CO)[C@@H](O)[C@H](O)[C@H]1OC2=O`, “inactive”; as for `C=CCc1cc(S(=O)(=O)c2ccc(O)c(CC=C)c2)ccc1O`, “inactive”.
Turning to `CN=C(N)NCCC[C@H](N)C(=O)O`, the Potency result is “inactive”.
As for `CC(C)(O/N=C(\C(=O)N[C@@H]1C(=O)N2C(C(=O)[O-])=C(C[n+]3ccccc3)CS[C@H]12)c1csc(N)n1)C(=O)O`, the entry is “inactive”; as for `CCN1\C(=C/C=C/C=C/c2sc3ccccc3[n+]2CC)Sc2ccccc21`, “inactive”.
As for `CS(=O)(=O)c1ccc([C@@H](O)[C@@H](COC(=O)CN)NC(=O)C(Cl)Cl)cc1`, the entry is “inactive”; as for `O=[N+]([O-])c1ccc(O)c2ncccc12`, “inactive”; as for `CC1(C)CCC(NC(=O)[C@@H](N)CCC(=O)O)CC1`, “inactive”.
Regarding `CC(=O)N(C)C`, the Potency result is “inactive”.
For `NC(N)=NCC1COC2(CCCCC2)O1` (stereo not given), the Potency result is “inactive”.
As for `CO/N=C(\C(=O)N[C@@H]1C(=O)N2C(C(=O)O)=C(CSc3nc(C)c(CC(=O)O)s3)CS[C@H]12)c1csc(N)n1`, the entry is “inactive”.
As for `N[C@@H](Cc1ccc(O)c(O)c1)C(=O)O`, the entry is “inactive”.
As for `CC(C)=CCC/C(C)=C/CC/C(C)=C/CC/C=C(\C)CC/C=C(\C)CCC=C(C)C`, the entry is “inactive”.
On to `CO/N=C(\C(=O)N[C@@H]1C(=O)N2C(C(=O)[O-])=C(C[n+]3ccc(N)n3CCO)CS[C@H]12)c1csc(N)n1`, for which the Potency entry is “inactive”.
As for `CC(C)(C)C(=O)OCC(=O)[C@H]1CC[C@H]2[C@@H]3CCC4=CC(=O)CC[C@]4(C)[C@H]3CC[C@]12C`, the entry is “inactive”; as for `O=C(CCCN1CCN2CCCC2C1)c1ccc(F)cc1` (stereo not given), “inactive”; as for `C[C@@H]1O[C@@H]1P(=O)(O)O`, “inactive”.
As for `C/C(=C(/CCO)SSCC1CCCO1)N(C=O)Cc1cnc(C)nc1N` (stereo not given), the entry is “inactive”; as for `CCCCCCCCOC(=O)c1cc(O)c(O)c(O)c1`, “inactive”; as for `C[C@]12O[C@H](C[C@]1(O)CO)n1c3ccccc3c3c4c(c5c6ccccc6n2c5c31)CNC4=O`, “inactive”.
